# From PubChem BioAssay
# Where “and” joins values, the source holds several entries; their conditions need not be identical. Equal entries are not always repeated. For part of these data: Potency and affinity values are given separately. Calls of active or inactive are those of the source.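 How the source made its calls, unless noted: active means thallium flux through the channel raised or lowered by more than 3 SD from vehicle-only wells, actives on both sides; inactive means the rest.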
# Key:
# [1] = target: Calcium-dependent protein kinase 1 (Plasmodium falciparum (isolate 3D7)) (UniProt P62344); test: PfCDPK1 kinase inhibitors, biochemical, TCAMS library (AID 1159585; cut-off not given, nearly all actives have IC50 up to about 0.98 µM;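 further: inhibitors leave more ATP so luminescence rises with inhibition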); conditions: recombinant PfCDPK1, Kinase-Glo ATP depletion luminescence
# Sequence of Calcium-dependent protein kinase 1 (Plasmodium falciparum (isolate 3D7)) (P62344 whole entry, looked up): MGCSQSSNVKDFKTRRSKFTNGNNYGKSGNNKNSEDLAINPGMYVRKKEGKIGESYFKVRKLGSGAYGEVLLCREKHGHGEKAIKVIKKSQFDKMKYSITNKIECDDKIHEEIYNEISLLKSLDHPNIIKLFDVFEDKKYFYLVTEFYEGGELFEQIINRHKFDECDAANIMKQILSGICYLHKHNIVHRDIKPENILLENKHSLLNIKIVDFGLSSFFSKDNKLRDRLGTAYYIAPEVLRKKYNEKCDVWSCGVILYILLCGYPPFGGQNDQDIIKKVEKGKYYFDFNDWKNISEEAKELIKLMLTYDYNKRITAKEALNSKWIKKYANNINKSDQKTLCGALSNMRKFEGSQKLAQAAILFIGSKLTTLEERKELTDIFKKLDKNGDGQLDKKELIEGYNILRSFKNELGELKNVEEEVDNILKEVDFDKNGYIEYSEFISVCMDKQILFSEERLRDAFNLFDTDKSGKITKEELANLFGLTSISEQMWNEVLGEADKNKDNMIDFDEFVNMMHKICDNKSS
# F380Y = test: modulators of BK channel variants, profiling panel, selectivity assay, cell-based, U2OS BacMam, thallium flux, beta subunits (AID 1259406); conditions: at 30 µM;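 further: initial slope of Thallos dye fluorescence rise after thallium is added; log ratio against the mean of 0.3% DMSO vehicle wells on the same plate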
# F380Y/beta1 = test: as above; conditions: at 30 µM
# F380Y/beta2Delta = test: as above; conditions: at 30 µM
# F380Y/beta4 = test: as above; conditions: at 30 µM
# [2] = target: Calcium-activated potassium channel subunit alpha-1 (Homo sapiens) + Leucine-rich repeat-containing protein 26 (Homo sapiens) (UniProt Q12791+Q2I0M4); test: as above; conditions: F380Y/Slo1WT/gamma1, at 30 µM
# Sequence of Calcium-activated potassium channel subunit alpha-1 (Homo sapiens) + Leucine-rich repeat-containing protein 26 (Homo sapiens) (Q2I0M4 whole entry, looked up, one chain of several): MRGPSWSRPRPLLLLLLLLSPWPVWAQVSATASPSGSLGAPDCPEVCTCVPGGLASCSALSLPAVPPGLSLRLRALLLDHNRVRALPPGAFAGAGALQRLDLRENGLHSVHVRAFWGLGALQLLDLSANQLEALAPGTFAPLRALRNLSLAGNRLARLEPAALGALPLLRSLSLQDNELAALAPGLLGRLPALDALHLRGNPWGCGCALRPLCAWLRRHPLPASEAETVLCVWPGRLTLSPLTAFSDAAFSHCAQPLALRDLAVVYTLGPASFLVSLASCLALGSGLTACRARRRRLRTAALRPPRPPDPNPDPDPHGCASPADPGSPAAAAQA
# R275C = test: as above; conditions: at 30 µM
# R275C/beta1 = test: as above; conditions: at 30 µM
# R275C/beta2Delta = test: as above; conditions: at 30 µM
# R275C/beta4 = test: as above; conditions: at 30 µM
# R275C/Slo1WT/beta2 = test: as above; conditions: at 30 µM
# [3] = liver-stage malaria parasite growth inhibition, primary screen, cell-based, HepG2, luciferase luminescence, HepG2 viability (AID 624349; in the data active means parasite load remaining mostly below about 12%, no sharp cut-off; inactive means mostly above about 10%;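 further: 100% = mean of DMSO negative control wells on the same plate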); conditions: P. berghei liver stage in HepG2, luciferase luminescence, concentration not given here; parasite load remaining: stronger effect = lower value; viability: measured here: HepG2 viability without parasites
# [4] = Cy5 fluorescence interference with SSB-bound oligo, artefact control for HCV NS3 helicase inhibitor project, biochemical, NIH Clinical Collection, E. coli SSB (AID 743268; call rule not given here)
# [5] = tested on: Hepatitis C virus NS3 helicase; test: HCV NS3 helicase inhibitors, primary screen, biochemical, fluorescence polarization, NIH Clinical Collection (AID 743270; call rule not given here); conditions: NS3 helicase binding to Cy5-dT15 DNA, stronger effect = higher value, concentration not given here
# [6] = target: Single-stranded DNA-binding protein (Escherichia coli (strain K12)) (UniProt P0AGE0); test: E. coli SSB displacement from DNA, counter-screen for HCV NS3 helicase inhibitor project, biochemical, fluorescence polarization, NIH Clinical Collection (AID 743271; in the data active means inhibition above about 28%); conditions: stronger effect = higher value, concentration not given here
# [7] = fluorescence interference in NS3h assay format, artefact control for HCV NS3 helicase inhibitor project, biochemical, NIH Clinical Collection (AID 743272; call rule not given here;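 further: HCV NS3 helicase with a Cy5 labelled single stranded DNA probe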); conditions: fluorescence interference counterscreen, stronger effect = lower value
# [8] = tested on: Neuropilin-2 / VEGF-C interaction (human); test: inhibitors of NRP2–VEGF-C binding, biochemical, microplate binding format, z-score (AID 743281; call rule not given here); conditions: microplate NRP2/VEGF-C binding assay; stronger effect = lower value
# [9] = modulation of C. elegans fzo-1 (AID 1259413; call rule not given here;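 further: fzo-1 mutant C. elegans worms in liquid wells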); conditions: C. elegans fzo-1 modulator screen, mean read-out; stronger effect = higher value
# [10] = sensitizers of A549 cells to miR-34 induction, primary screen, imaging, A549 dox-inducible miR-34, nuclei and caspase counts (AID 1347080;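 active means compounds whose cell count with miR-34 switched on is under 0.7 times the count with it off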); conditions: A549 miR-34 inducible, Hoechst nuclei count, 48 h
structure (smiles),measurement,setting,value
CC(Cc1ccc(OCCCCOc2ccccc2)cc1)NCCC1CCCN1C (centres undefined),outcome,[1],inactive
O=C1COc2ccccc2N1CCN1CCC(NCc2ccc(-c3cccs3)cc2)CC1,outcome,[1],inactive
COc1cc(/C=C/C(=O)NC2CCC(CN3CCC(c4c[nH]c5ccccc45)CC3)CC2)ccc1O (centres undefined),outcome,[1],inactive
C[C@H](Cc1ccc(OCCCCCCOc2ccccc2)cc1)NC[C@@H](O)c1cc(Br)no1,outcome,[1],inactive
CSC(=NCc1ccccc1Cl)NC(N)=N[N+](=O)[O-],log fold change Tl+ flux,F380Y,0.0102 (inactive)
same,log fold change Tl+ flux,F380Y/beta1,0.0433 (inactive)
same,log fold change Tl+ flux,F380Y/beta2Delta,0.00986 (inactive)
same,log fold change Tl+ flux,F380Y/beta4,0.0594 (inactive)
same,log fold change Tl+ flux,[2],0.0227 (inactive)
same,log fold change Tl+ flux,R275C,-0.0153 (inactive)
same,log fold change Tl+ flux,R275C/beta1,-0.0278 (inactive)
same,log fold change Tl+ flux,R275C/beta2Delta,0.0233 (inactive)
same,log fold change Tl+ flux,R275C/beta4,-0.0373 (inactive)
same,log fold change Tl+ flux,R275C/Slo1WT/beta2,-0.0343 (inactive)
CCC(C)(C)N[C@@H](C)[C@@H](O)c1ccc(C(F)(F)F)cc1,outcome,[1],inactive
N#CC(C#N)=Cc1cccnc1,log fold change Tl+ flux,F380Y,0.00869 (inactive)
same,log fold change Tl+ flux,F380Y/beta1,0.00181 (inactive)
same,log fold change Tl+ flux,F380Y/beta2Delta,-0.0117 (inactive)
same,log fold change Tl+ flux,F380Y/beta4,-0.0312 (inactive)
same,log fold change Tl+ flux,[2],6.5e-05 (inactive)
same,log fold change Tl+ flux,R275C,-0.0132 (inactive)
same,log fold change Tl+ flux,R275C/beta1,-0.0358 (inactive)
same,log fold change Tl+ flux,R275C/beta2Delta,-0.0205 (inactive)
same,log fold change Tl+ flux,R275C/beta4,0.025 (inactive)
same,log fold change Tl+ flux,R275C/Slo1WT/beta2,-0.0203 (inactive)
O=c1[nH]c(=S)[nH]c(O)c1C=C1C=CC=N1,log fold change Tl+ flux,F380Y,0.0328 (inactive)
same,log fold change Tl+ flux,F380Y/beta1,0.0561 (inactive)
same,log fold change Tl+ flux,F380Y/beta2Delta,0.06 (inactive)
same,log fold change Tl+ flux,F380Y/beta4,0.0563 (inactive)
same,log fold change Tl+ flux,[2],0.0242 (inactive)
same,log fold change Tl+ flux,R275C,0.0249 (inactive)
same,log fold change Tl+ flux,R275C/beta1,0.101 (inactive)
same,log fold change Tl+ flux,R275C/beta2Delta,0.0741 (inactive)
same,log fold change Tl+ flux,R275C/beta4,0.0391 (inactive)
same,log fold change Tl+ flux,R275C/Slo1WT/beta2,-0.0255 (inactive)
O=C(NC1CCC(CN2CCC(c3c[nH]c4ccccc34)CC2)CC1)c1cc(-c2ccccc2Cl)oc1C(F)(F)F (centres undefined),outcome,[1],inactive
CCCCCCCn1c(=O)c(C(=O)Nc2c(C)cccc2C)c(O)c2ccccc21,outcome,[1],inactive
COc1ccc(C(=O)c2ccc3[nH]cc(C4=CCN(C)CC4)c3c2)cc1,outcome,[1],inactive
CC(C)NC(=O)Cn1cc(C2CCN(CC3CCN(C(=O)/C=C/c4ccc(Cl)c(Cl)c4)CC3)CC2)c2ccccc21,outcome,[1],inactive
CC(=O)Nc1ccc(CN2CCC(N(C)c3cc(NC(=O)c4cccc(F)c4)ccn3)CC2)cc1,outcome,[1],inactive
CS(=O)(=O)Nc1ccc(Cc2noc(-c3ccc4[nH]cc(CCN)c4c3)n2)cc1,parasite load remaining,[3],62% (inactive)
same,viability,[3],68.7%
same,fluorescence ratio,[4],0.59 (active)
same,inhibition,[5],3.28% (inactive)
same,inhibition,[6],36.6% (active)
same,fluorescence ratio,[7],0.8 (active)
same,z-score,[8],1.81 (inactive)
same,mean signal,[9],254 (inactive)
same,fold change,[10]; stronger effect = lower value,0.897 (inactive)
same,fold change,"[10]; stronger effect = lower value, cell number ratio, induced over uninduced",0.9 (inactive)
same,fold change,[10]; measured here: relative caspase fold change +Dox/-Dox,2.28 and 0.865
same,cell count,"[10]; measured here: total cells with miR-34 induction, stronger effect = lower value",9380 and 8560
same,cell count,[10]; measured here: total cells without miR-34 induction,10500 and 9520
same,log fold change Tl+ flux,F380Y,-0.0227 (inactive)
same,log fold change Tl+ flux,F380Y/beta1,0.0172 (inactive)
same,log fold change Tl+ flux,F380Y/beta2Delta,-0.088 (inactive)
same,log fold change Tl+ flux,F380Y/beta4,-0.0117 (inactive)
same,log fold change Tl+ flux,[2],-0.0241 (inactive)
same,log fold change Tl+ flux,R275C,-0.054 (inactive)
same,log fold change Tl+ flux,R275C/beta1,0.0159 (inactive)
same,log fold change Tl+ flux,R275C/beta2Delta,-0.0492 (inactive)
same,log fold change Tl+ flux,R275C/beta4,0.0477 (inactive)
same,log fold change Tl+ flux,R275C/Slo1WT/beta2,0.0125 (inactive)
CC[C@H]1CN2CC[C@H]1C[C@H]2[C@H](O)c1cc(-c2ccc3ccccc3c2)nc2ccc(OC)cc12,outcome,[1],inactive
CCC1=C[C@@H]2CN(C1)Cc1c([nH]c3ccccc13)[C@@](C(=O)OC)(c1cc3c(cc1OC)N(C)[C@H]1[C@@](O)(C(=O)OC)[C@H](O)[C@]4(CC)C=CCN5CC[C@]31[C@@H]54)C2,outcome,[1],inactive
CC(C)CNCc1cccc(-c2ccc(CN(C(=O)c3cccs3)C3CCN(Cc4ccccc4)CC3)cc2)c1,outcome,[1],inactive
CN(c1cc(NC(=O)c2ccc(F)cc2)ccn1)C1CCN(Cc2cccc(C#N)c2)CC1,outcome,[1],inactive
O=C(Nc1cc(C(F)(F)F)cc(C(F)(F)F)c1)N1CCC(CN2CCC(c3c[nH]c4ccccc34)CC2)CC1,outcome,[1],inactive
O=[N+]([O-])c1ccc(Oc2c(Cl)cc(S(=O)(=O)NC3CCC(CN4CCC(c5c[nH]c6ccccc56)CC4)CC3)cc2Cl)c(Cl)c1 (centres undefined),outcome,[1],inactive
